Screening data from PubChem.
CDK5 p35 inh: inhibitors of human CDK5/p35 kinase, primary screen, biochemical, single concentration | inhibition, % at 10 µM | AID 488839, 2010 | Recombinant CDK5/p35, ADP-Glo luminescence, 60 min | actives 0.01% (n = 330,000) | Cyclin-dependent kinase 5 (Homo sapiens) + Cyclin-dependent kinase 5 activator 1 (Homo …;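 active means highest replicate inhibition of at least 50% and at least 75% of replicates reaching 50%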;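 further: plate controls were DMSO neutral control for no effect and GW8510 at 10 µM for full effect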
SUMO Mot1 rescue: yeast Mot1-301 growth rescue at high temperature, primary screen, SUMOylation pathway inhibitor project, S. cerevisiae, ATP luminescence, 38.5C; actives 1% (n = 320,000); S. cerevisiae Mot1-301 growth rescue; percent above DMSO median, 100 means doubled; growth rescue, % at 18.8 µM;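 active means every valid replicate shows activation above 250% relative to neutral control wells; inactive means the rest, any valid replicate at or below 250%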;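 further: OY570 slx delta 5 strain wells were the positive control but not used for scaling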
ALR H2O2 inh: inhibitors of human ALR sulfhydryl oxidase, primary screen, biochemical, H2O2 detection, HRP-luminol luminescence, single point. actives 3.8% (n = 290,000). purified ALR, DTT oxidation. FAD-linked sulfhydryl oxidase ALR (Homo sapiens), P55789. inhibition, % (no concentration beside the values);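 active means mean replicate inhibition above about 79%, with every replicate also reaching it, limit read from the data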
Target sequence (P55789 whole entry, looked up): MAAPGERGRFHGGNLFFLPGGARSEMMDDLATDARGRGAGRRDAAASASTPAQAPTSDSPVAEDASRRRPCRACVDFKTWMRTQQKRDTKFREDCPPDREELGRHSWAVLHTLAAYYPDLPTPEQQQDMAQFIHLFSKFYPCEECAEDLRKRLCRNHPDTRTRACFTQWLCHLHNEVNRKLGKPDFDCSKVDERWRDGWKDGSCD
Glyco luc inh: increase of ERlucT glycosylation luciferase signal, primary screen, N-linked glycosylation inhibitor project, D54 ERlucT cells, luminescence, set 2; actives 0.23% (n = 360,000); AID 588692, 2011; D54 ERlucT glycosylation luciferase reporter, 24 h; percent of 100 nM tunicamycin response; reporter increase, % at 12.5 µM;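 active means mean luciferase reporter signal, scaled so untreated is 0 and the glycosylation-blocking control 100, at or above a set limit in every replicate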;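 further: luciferase carries N-glycosylation sites so blocking glycosylation raises the light; 0% = median of neutral control wells and 100% = median of 100 nM tunicamycin wells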
NSD2 HMT inh: NSD2 histone methyltransferase inhibitors, primary screen, biochemical, AlphaScreen, single concentration, set 2. AID 743445, 2014. actives 0.54% (n = 310,000). Histone-lysine N-methyltransferase NSD2 (Homo sapiens), O96028. inhibition, % at 12.5 µM. NSD2 peptide methylation, 120 min; in the data active means inhibition above about 50%
Casp6 inh: human caspase-6 inhibitors, primary screen, biochemical, VEID-R110 fluorescence, single point, set 2. actives 0.53% (n = 350,000). purified caspase-6, Z-VEID-R110 cleavage fluorescence. P55212. inhibition, % at 12.5 µM. AID 686996, 2013;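 active means mean inhibition across replicates at least about 35%, with every replicate also reaching that limit, limit read from the data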;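 further: 0% = median of neutral control wells and 100% = no fluorescence left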
An asterisk follows results filed as active; ? = inconclusive; . = not tested or not shown. This is a sample that favours compounds with a hit; in the whole collection about 3.9% have one here.

SMILES	CDK5 p35 inh	SUMO Mot1 rescue	ALR H2O2 inh	Glyco luc inh	NSD2 HMT inh	Casp6 inh
C=CCn1c(N)cc(=O)nc1SCC(=O)Nc1ccc(C(=O)OCC)cc1	0	-8	99*	2	-3	1
COc1ccc(NC(=O)N(C)C[C@H]2OCCCC[C@H](C)Oc3ccc(NC(=O)Cc4ccccc4)cc3C(=O)N([C@H](C)CO)C[C@@H]2C)cc1	.	.	.	.	.	-1
COc1ccc(-n2c(NNC(C)=O)nc3sc4c(c3c2=O)CCCC4)cc1	-1	0	0	?	-2	69*
CCCC(c1nnnn1Cc1ccco1)N1CCN(c2ccccc2)CC1 (configuration not stated)	-2	1	88*	2	-9	5
C[C@@H](O)C#Cc1cnc2c(c1)C(=O)N([C@@H](C)CO)C[C@H](C)[C@@H](CN(C)C(=O)Cc1ccccn1)O2	.	.	.	.	.	0
CCOc1ccc(/C=c2\sc3nc(-c4ccco4)nn3c2=O)cc1OCC	1	-10	18	-1	6	.
CCOC(=O)Cc1nnc(NC(=O)C(CC)Sc2nncn2C)s1 (configuration not stated)	-1	-9	-6	0	.	-2
O=C(CSC(=S)N1CCOCC1)c1cc2ccccc2oc1=O	-1	8	96*	6	.	.
CCN(CC)c1ccc(NC(=O)CSC(=O)c2ccccc2)cc1	-1	25	99*	8	1	0
N#Cc1cc(C(=O)c2ccccc2O)cn(-c2nccs2)c1=O	1	21	97*	3	21	.
Cc1cc(Nc2ccccc2)n(-c2ccc(C(=O)O)cc2)n1	-1	1	99*	1	-6	-2
COc1cc(N)c(Cl)cc1C(=O)NC1CCN(Cc2ccccc2)CC1	2	.	.	-4	.	49*
C[C@@H]1CN([C@@H](C)CO)C(=O)Cc2cc(N(C)C)ccc2O[C@@H]1CN(C)Cc1ccccc1	.	.	.	.	.	35*
O=[N+]([O-])c1nn(-c2ccc(Cl)cc2)n(O)c1=NCc1ccncc1	-1	117	-3	0	4	0
CCN(C(=O)CSc1nc2ccc([N+](=O)[O-])cc2s1)c1c(N)n(Cc2ccccc2)c(=O)[nH]c1=O	1	.	.	-2	0	-2
O=c1[nH]c(/C=C\c2ccc(O)c(O)c2)nc(O)c1[N+](=O)[O-]	-1	-8	99*	-1	14	24
C[C@H]1CN([C@@H](C)CO)C(=O)Cc2cc(NC(=O)NC3CCCCC3)ccc2O[C@@H]1CN(C)C(=O)Nc1ccc2c(c1)OCO2	.	.	.	.	.	1
Cc1ccc(NC(=O)C(C)OC(=O)c2n[nH]c3ccccc23)cc1 (configuration not stated)	-1	22	4	0	-2	3
CCN1CCN(c2cc(C)c3cc(NC(=O)c4ccc5c(c4)OCO5)ccc3n2)CC1	-2	34	84*	-4	.	0
CC(=O)N(C)c1ccc(N=Nc2c(C)[nH]n(-c3ccccc3)c2=O)cc1	0	21	-12	2	17	1
CN=c1scc(-c2ccccc2Br)n1/N=C/c1ccc[nH]1	.	-18	5	.	.	.
COc1cc(/C=C2/NC(=O)N(Cc3ccccc3F)C2=O)ccc1Oc1ccc([N+](=O)[O-])cn1	-1	7	.	-3	0	.
Cc1noc(C)c1S(=O)(=O)Nc1ccc2c(c1)C(=O)N([C@@H](C)CO)C[C@H](C)[C@@H](CN(C)Cc1ccncc1)OCCCC[C@H](C)O2	.	.	.	.	.	2
COC1=C/C(=C/c2c(N)n3c(nc2=O)sc2cc(S(C)(=O)=O)ccc23)C=CC1=O	1	371	99*	-3	-110	11
COc1ccccc1CNC(=O)C1CCN(S(=O)(=O)c2ccc3nc4c(c(C(=O)O)c3c2)CCCC4)CC1	0	2	-5	2	-2	50*
CCn1c(CNC(=O)c2cccs2)nnc1SCC(=O)Nc1ccc(Cl)cc1	0	.	97*	-2	-3	.
CO[C@H]1CN(C)C(=O)c2cc(NC(=O)C3CCC3)ccc2OC[C@H](C)N(C(=O)NC(C)C)C[C@@H]1C	.	.	.	.	.	5
COc1ccc(CN(C)C(=O)c2ccc(COc3ccccc3)cc2)c(OC)c1	-2	111	.	0	0	5
COc1ccccc1NC(=O)N1CC(=O)N2[C@H](CO)[C@H](c3ccc(C#Cc4ccc(F)cc4)cc3)[C@@H]2C1	.	.	.	.	.	0
